HT1080 IDH1KD tx = HT-1080 IDH1 knockdown cell toxicity (counter line); Potency, µM (series often up to 46.1 µM), for inactives: at the top dose activity, negative = toxicity, actives largely listed as cytotoxic; HT-1080 IDH1 knockdown viability, ATP luminescence, 48 h; 2% of 360,000 active;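 further: 0% = DMSO wells and -100% = cell-free medium wells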
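IDH1KD HT-1080 cells, 750/well, RPMI + 5% FBS; compound pinned after 2 h settling; 48 h, 37 °C; CellTiter-Glo luminescence; % activity normalised to DMSO and no-cell wells; curves fitted, classed by r2 and efficacy.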
SW480 rereplic = induces DNA re-replication in SW480 colon adenocarcinoma cells; SW480 DNA re-replication, Hoechst DNA content imaging, 48 h; Potency, µM (series often up to 46.1 µM), for the others: at the highest dose re-replication activation, hits mostly activators; 1.8% of 340,000 active; further: % of control where 0% means no effect; nearly all actives have a fitted effect of over 55% in size
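Hoechst fluorescence of nuclei (405 nm excitation, 500-530 nm emission) measured by plate-scanning imager after 48 hr compound exposure at 37 C; re-replication scored as increased number of nuclei with elevated intensity.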
KB-3-1 tox = KB-3-1 parental cell cytotoxicity. KB-3-1 viability, CellTiter-Glo ATP luminescence, 72 h. Potency, µM (series often up to 46.1 µM), hits mostly cytotoxic. 1.4% of 400,000 active; further: on the % scale 0 is the no-effect control and ±100 the full control effect; nearly all actives have a fitted effect of over 60% in size
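Using CellTiter-Glo luminescence, growth of non-resistant KB-3-1 adenocarcinoma cells is assessed 72 h after pin-tool compound addition at 37 °C. Normalized responses across the concentration series yield fitted curves.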
HT1080NT lethal = kills 2HG-producing HT-1080-NT fibrosarcoma cells; HT-1080-NT fibrosarcoma viability, CellTiter-Glo ATP luminescence, 48 h; 1.6% of 360,000 active; Potency, µM (highest dose often 46.1 µM), without a hit: at the top dose activity, negative = less viability, actives largely listed as cytotoxic;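 further: NT is the 2HG producing partner of a matched IDH1 knockdown line; 0% = DMSO-treated cells and -100% = media-only wells without cells; nearly all actives have a fitted effect of over 55% in size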
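Toxicity toward the 2HG-producing NT line was scored as %Activity, normalised to DMSO and no-cell wells, from CellTiter-Glo luminescence after 48 hours' treatment.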
MCF10A rerep = inducers of DNA re-replication in MCF 10A breast cells. AID 624296. MCF 10A DNA re-replication, Hoechst nuclear intensity, 48 h. 2.9% of 350,000 active. Potency, µM (titrated, usually from 46.1 µM), for inactives: at the highest dose activity, positive = re-replication, most hits filed as activators; further: % of control where 0% means no effect; nearly all actives have a fitted effect of over 50% in size
KB-V1 MDR tox = kills drug-selected multidrug resistant KB-V1 cells; KB-V1 MDR cells viability, CellTiter-Glo, 72 h; Potency, µM (titrated, usually from 46.1 µM), most hits filed as cytotoxic; 3.4% of 400,000 active; further: on the % scale 0 is the no-effect control and ±100 the full control effect; nearly all actives have a fitted effect of over 60% in size
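KB-V1, DMEM (no phenol red) + 10% FBS; cpd pin-transferred, titration series; 72 h, 37 degrees C; CellTiter-Glo, luminescence. Data normalized, curve-fit.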
An asterisk follows results filed as active; [ ] = dose if it differs, or a comment. The list is not random: actives were taken first. Their share in the collection is about 7.9%. The call rests on the fitted dose curve; in most records, active means well fitted curve in the direction sought with a large enough effect; inconclusive means small, poorly fitted or top-dose-only effect, or another doubt; inactive means no such curve, though single readings can be large; an effect the other way counts as inactive or inconclusive. Potency means the concentration at half of the fitted maximal effect.

Results for O=C(CCOc1ccccc1)Nc1ccccc1F ?
HT1080 IDH1KD tx: 13.3%; SW480 rereplic: inconclusive; KB-3-1 tox: inactive; HT1080NT lethal: 9.1%; MCF10A rerep: -3.4%; KB-V1 MDR tox: inconclusive

How did COc1ccc(-c2ccc3ncnc(NCCc4cnc[nH]4)c3c2)cc1OC do in these assays?
KB-3-1 tox: inconclusive; KB-V1 MDR tox: inactive

Results for CCCc1nc(Nc2nc3ccccc3o2)nc(C)c1C(=O)OCC ?
HT1080 IDH1KD tx: 4.0%; SW480 rereplic: 0.9%; KB-3-1 tox: inactive; HT1080NT lethal: inconclusive; MCF10A rerep: 3.5%; KB-V1 MDR tox: 3.66µM*

How did Cc1ccc(C=Cc2ccccn2)cc1 do in these assays?
HT1080 IDH1KD tx: 13.3%; KB-3-1 tox: inactive; HT1080NT lethal: 18.9%; KB-V1 MDR tox: inactive

Results for O=S1(=O)N=C(N/N=C/c2cccs2)c2ccccc21 ?
HT1080 IDH1KD tx: inconclusive; SW480 rereplic: 1.8%; KB-3-1 tox: inactive; HT1080NT lethal: -27.5%; MCF10A rerep: -11.2%; KB-V1 MDR tox: inactive

What do the screens show for `CCOC(=O)C1(C)C(=O)CC2c3nc4ccccc4cc3CN2C1=O` (stereo unspecified)?
HT1080 IDH1KD tx: -6.3%; KB-3-1 tox: inactive; HT1080NT lethal: -24.0%; KB-V1 MDR tox: inactive

What do the screens show for `O=C(NC1CCCCC1)C(c1ccc(O)cc1)N(CC1CCCO1)C(=O)C1COc2ccccc2O1` (stereo unspecified)?
HT1080 IDH1KD tx: 4.61µM*; SW480 rereplic: 10.0%; KB-3-1 tox: inactive; HT1080NT lethal: 4.61µM*; MCF10A rerep: 0.3%; KB-V1 MDR tox: 20.6µM*

Results for CCn1nnnc1Sc1nc(C)nc2scc(-c3ccccc3)c12 ?
KB-3-1 tox: 13µM*; KB-V1 MDR tox: inactive

How did COc1ccc(NC(=O)c2c(NCc3cccc(OC)c3)sc3c2CCC3)cc1 do in these assays?
KB-3-1 tox: inactive; KB-V1 MDR tox: inactive

What do the screens show for `Cc1oc(-c2ccccc2F)nc1CN1CCC(C(=O)NC2CCCc3ccccc32)CC1` (stereo unspecified)?
HT1080 IDH1KD tx: 0.8%; SW480 rereplic: 3.4%; KB-3-1 tox: inactive; HT1080NT lethal: -3.0%; MCF10A rerep: 14.3%; KB-V1 MDR tox: 8.2µM*

What do the screens show for `COc1ccc(C(=O)/C=C/C(=O)N(CC(=O)NC2CCCCC2)CC2CCCO2)c(O)c1` (stereo unspecified)?
HT1080 IDH1KD tx: inconclusive; SW480 rereplic: -21.5%; KB-3-1 tox: inconclusive; HT1080NT lethal: -21.9%; MCF10A rerep: 11.6µM*; KB-V1 MDR tox: inconclusive

How did COc1ccc2c(c1)c1nnc(SCCN3CCOCC3)nc1n2C do in these assays?
HT1080 IDH1KD tx: -8.8%; HT1080NT lethal: -5.4%

What do the screens show for `COc1ccc(CNc2nc(-c3ccco3)nn2S(=O)(=O)c2ccc(Cl)cc2)cc1OC`?
KB-3-1 tox: inactive; KB-V1 MDR tox: inactive

What do the screens show for `COc1ccc(Cl)cc1NC(=S)NCCN1CCOCC1`?
HT1080 IDH1KD tx: 2.8%; SW480 rereplic: inconclusive; KB-3-1 tox: inactive; HT1080NT lethal: 1.1%; MCF10A rerep: 0.461µM*; KB-V1 MDR tox: inactive

How did C=CCOC(=O)C1=C(C)NC(SCC(N)=O)=C(C#N)C1c1ccc(C)cc1 (stereo unspecified) do in these assays?
HT1080 IDH1KD tx: -2.7%; SW480 rereplic: -11.9%; KB-3-1 tox: inactive; HT1080NT lethal: -3.3%; MCF10A rerep: 1.0%; KB-V1 MDR tox: inactive

Results for O=C(O)c1cc(-c2cccnc2)nc2ccc(Br)cc12 ?
HT1080 IDH1KD tx: 14.2%; SW480 rereplic: 2.3%; KB-3-1 tox: inactive; HT1080NT lethal: -1.3%; MCF10A rerep: -17.1%[9.22 µM]; KB-V1 MDR tox: inactive

How did COc1ccc(NC(=O)CSC2=C(C#N)C(c3ccco3)C(C(=O)Nc3nc4ccccc4s3)=C(C)N2)cc1 (stereo unspecified) do in these assays?
HT1080 IDH1KD tx: -18.2%; SW480 rereplic: 9.2µM*; KB-3-1 tox: inconclusive; HT1080NT lethal: -21.8%; MCF10A rerep: inconclusive; KB-V1 MDR tox: inactive

How did COC(=O)Cn1ccc(N(C)C)c(C#N)c1=O do in these assays?
HT1080 IDH1KD tx: 1.9%; SW480 rereplic: 6.51µM*; KB-3-1 tox: inactive; HT1080NT lethal: 14.7%; MCF10A rerep: 9.2µM*; KB-V1 MDR tox: inactive

How did O=C(CN(Cc1ccccc1)C(=O)c1cc2c(s1)CCC2)NCc1cccs1 do in these assays?
HT1080 IDH1KD tx: -7.4%; SW480 rereplic: 17.2%; KB-3-1 tox: inconclusive; HT1080NT lethal: -0.9%; MCF10A rerep: 14.0%; KB-V1 MDR tox: 2.91µM*

Results for COc1ccc(C)cc1NC(=O)CN1C(=O)c2cccc3cccc1c23 ?
HT1080 IDH1KD tx: -11.9%; SW480 rereplic: inconclusive; KB-3-1 tox: inactive; HT1080NT lethal: -14.9%; MCF10A rerep: 14.6µM*; KB-V1 MDR tox: inactive

How did CC/C(=N/NC(=O)c1ccccc1O)c1c(C)[nH]n(-c2ccccc2)c1=O do in these assays?
HT1080 IDH1KD tx: 25.9µM*; SW480 rereplic: 23.1µM*; KB-3-1 tox: inconclusive; HT1080NT lethal: inconclusive; MCF10A rerep: inconclusive; KB-V1 MDR tox: inconclusive

How did COC1Cc2ccccc2N(C(N)=O)c2ccccc21 (stereo unspecified) do in these assays?
HT1080 IDH1KD tx: 12.9%; SW480 rereplic: -11.0%; KB-3-1 tox: inactive; HT1080NT lethal: 2.4%; MCF10A rerep: 1.4%; KB-V1 MDR tox: inactive

How did Oc1[nH]c2ccccc2c1N=NC(=S)N1CCOCC1 do in these assays?
HT1080 IDH1KD tx: inconclusive; SW480 rereplic: inconclusive; KB-3-1 tox: inconclusive; HT1080NT lethal: inconclusive; MCF10A rerep: 16.4%; KB-V1 MDR tox: inconclusive

How did Cc1ccc(S(=O)(=O)N2c3cc(C)ccc3OCC2C(C)(C)C)cc1 (stereo unspecified) do in these assays?
HT1080 IDH1KD tx: inconclusive; SW480 rereplic: inconclusive; KB-3-1 tox: inconclusive; HT1080NT lethal: inconclusive; MCF10A rerep: 16.4µM*; KB-V1 MDR tox: inconclusive

What do the screens show for `COc1ccc(C(NC(=O)C2CCN(Cc3ccc(Oc4ccccc4)cc3)CC2)c2ccccc2C)cn1` (stereo unspecified)?
HT1080 IDH1KD tx: inconclusive; KB-3-1 tox: inactive; HT1080NT lethal: 16.4µM*; KB-V1 MDR tox: inactive

Assay outcomes deposited in PubChem BioAssay by National Center for Advancing Translational Sciences (NCATS).
